Reference: PubChem BioAssay (NCATS)
Several values for one entry are separate records, joined by “and”; a condition that tells them apart may be missing. Equal values may be shown once. Inconclusive results are not listed. Where a structure was tested more than once in an assay, its records may differ in their call. Activity calls are given as the source filed them. Calls follow the shape of the dose curve; as a rule, active = well fitted curve in the direction sought with a large enough effect; inconclusive = small, poorly fitted or top-dose-only effect, or another doubt; inactive = no such curve, though single readings can be large; an effect the other way counts as inactive or inconclusive.

How the values were obtained:
[1] = target: Glutathione peroxidase 1 (Homo sapiens) (UniProt P07203); experiment: Primary qHTS Assay for Inhibitors of Recombinant Selenoprotein Glutathione Peroxidase 1 (GPX1) (AID 1845191); also: nearly all actives have a fitted effect of over 65% in size; also: potency is read from the fitted curve at half-maximal effect; as to activity, negative = inhibition: % is scaled to controls: 0 for no effect and ±100 for the full control effect
Glutathione peroxidase 1 (Homo sapiens), sequence (P07203 whole entry, looked up): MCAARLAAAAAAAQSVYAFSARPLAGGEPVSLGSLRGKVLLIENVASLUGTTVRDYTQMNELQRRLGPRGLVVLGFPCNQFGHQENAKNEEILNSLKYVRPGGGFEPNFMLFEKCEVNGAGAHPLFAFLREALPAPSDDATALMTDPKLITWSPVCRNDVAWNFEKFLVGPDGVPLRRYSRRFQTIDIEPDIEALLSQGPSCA
Procedure, shortened: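 Recombinant GPX1 (10 nM final) was preincubated with compound for 30 min at room temperature, then reacted with 1 mM GSH, 0.5 mM CHP, 0.5 mM NADPH and 100 nM glutathione reductase; NADPH fluorescence (340/450 nm) was read at 0 and 15 min.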

[2] = target: Phospholipid hydroperoxide glutathione peroxidase GPX4 (Homo sapiens) (UniProt P36969); experiment: Primary qHTS Assay for Inhibitors of Recombinant Selenoprotein Glutathione Peroxidase 4 (GPX4) (AID 1845192); also: nearly all actives have a fitted effect of over 65% in size; also: potency is read from the fitted curve at half-maximal effect; as to activity change, negative = inhibition: series mostly up to about 50 µM; % is scaled to controls: 0 for no effect and ±100 for the full control effect
Phospholipid hydroperoxide glutathione peroxidase GPX4 (Homo sapiens), sequence (P36969 whole entry, looked up): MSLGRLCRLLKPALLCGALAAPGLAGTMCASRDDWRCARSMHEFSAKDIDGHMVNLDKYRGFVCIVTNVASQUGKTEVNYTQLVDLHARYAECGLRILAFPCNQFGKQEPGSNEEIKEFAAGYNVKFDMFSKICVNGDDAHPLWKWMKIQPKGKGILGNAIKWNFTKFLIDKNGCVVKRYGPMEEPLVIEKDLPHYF
Procedure, shortened: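 GR-coupled readout: 100 nM GR, 1 mM GSH, 0.5 mM NADPH; NADPH fluorescence (ex 340/em 450 nm) read at t=0 and after 15 min RT. GPX4 200 nM, preincubated 30 min with compound; substrate 0.5 mM CHP.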

[3] = Primary fluorescence-based thiol-reactive (MSTI) qHTS assay for identification of artifact compounds. (AID 1845221); also: nearly all actives have a fitted effect of over 65% in size; also: potency is read from the fitted curve at half-maximal effect;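 as to activity change, negative = thiol reactive: series mostly up to about 54 µM; thiol-reactive compounds lower the probe fluorescence signal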
Procedure, shortened: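 One-hour, room-temperature, dark incubation of compound with 4 uM MSTI in PBS (pH 7.4, 2% DMSO) precedes a fluorescence read at 525 nm excitation, 598 nm emission; Hill-equation fitting yields concentration-response values.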

[4] = test system: Nanoluciferase (engineered Oplophorus gracilirostris luciferase); experiment: Primary Nanoluciferase (NLuc) qHTS assay for identification of artifact compounds. (AID 1845222); also: potency is read from the fitted curve at half-maximal effect;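 as to activity, negative = inhibition: series mostly up to about 54 µM; 0% = DMSO and -100% = no enzyme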
Procedure, shortened: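 Luminescence read-out of secreted NLuc in S16 cell conditioned medium (1:55); compounds tested with 15 min RT preincubation, then Nano-Glo substrate 1:100, 5 min. % inhibition vs no-enzyme and DMSO controls, 4-parameter Hill fit.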

[5] = target: Luciferin 4-monooxygenase (Photinus pyralis) (UniProt P08659); experiment: Primary firefly luciferase (FLuc) qHTS assay for identification of artifact compounds. (AID 1845220); also: nearly all actives have a fitted effect of over 60% in size;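 as to activity change, negative = inhibition: series mostly up to about 54 µM; plate controls were DMSO vehicle for no effect and no enzyme for full effect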
Procedure, shortened: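 qHTS, 15 min compound preincubation with substrate (10 uM luciferin, 10 uM ATP) at RT, then 10 nM FLuc; 5 min; luminescence; % inhibition vs no-enzyme/DMSO controls, 4-parameter Hill fit.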

COc1cc(C(C)=O)ccc1O[C@@H]1O[C@H](CO[C@@H]2O[C@@H](C)[C@H](O)[C@@H](O)[C@H]2O)[C@@H](O)[C@H](O)[C@H]1O
inactive: Potency [1] | Potency [2] | Potency [3] | Potency [4]

COc1cc(C2c3cc(O)c(OC)cc3CC(CO)C2CO)ccc1O (configuration not stated)
active: Potency [3] 8.26 µM
inactive: Potency [1] | Potency [2] | Potency [4]

CC(=O)C1CCC2(C)C3=C(CCC12C)C1(C)CCC(=O)C(C)(C)C1CC3 (configuration not stated)
inactive: Potency [1] | Potency [2] | Potency [3] | Potency [4]

O=C(Nc1cccnn1)N1CCC(=Cc2cccc(Oc3ccc(C(F)(F)F)cn3)c2)CC1
inactive: Potency [1] | Potency [2] | Potency [3] | Potency [4]

COC1CCCC/C(C)=C/C2C=C(C)C(C)C3C(CC(C)C)NC(=O)C23C(=O)C1 (configuration not stated)
inactive: Potency [1] | Potency [2] | Potency [3] | Potency [4]

NCCOCCOCCNC(=O)Cc1ccc(Nc2nc(NCc3ccc(F)cc3)nc(NCC3CCCCC3)n2)cc1
inactive: Potency [1] | Potency [2] | Potency [4]

C=C(C)C(=O)O[C@H]1C[C@@](C)(OC(C)=O)[C@@]2(O)CC[C@@](C)(O)[C@H](OC(C)=O)[C@@]23OC(=O)C(COC)=C13
inactive: Potency [1] | Potency [2] | Potency [4]

C=C1CC[C@H]2[C@@](C)(CCC[C@@]2(C)C(=O)O)[C@@H]1CCC(C)CCO (some centres not stated)
inactive: Potency [1] | Potency [2] | Potency [3] | Potency [4]

C=C1CC[C@@H]2[C@](C)(CO[C@@H]3O[C@H](CO)[C@@H](O)[C@H](O)[C@H]3O)CCC[C@@]2(C)[C@@H]1CCC1=CCOC1=O
inactive: Potency [1] | Potency [2] | Potency [3] | Potency [4]

Oc1ccc([C@H]2COc3cc(O)ccc3C2)cc1
inactive: Potency [1] | Potency [2] | Potency [3] | Potency [4]

CO[C@H]1C=C2C(CC[C@H](O[C@@H]3O[C@H](CO)[C@@H](O)[C@@H](O)[C@H]3O)C2(C)C)[C@]2(C)CC[C@]3(C)C([C@H](C)C(O)C(C=C(C)C)O[C@@H]4O[C@H](CO)[C@@H](O)[C@@H](O)[C@H]4O)CC[C@@]3(C)C12 (some centres not stated)
inactive: Potency [1] | Potency [2] | activity change, negative = thiol reactive [3] 133% [at 11.5 µM] | activity, negative = inhibition [4] 4.54% [at 11.6 µM]

COc1cc(NC(=O)c2ccccn2)ccc1Cl
inactive: Potency [1] | Potency [2] | Potency [3] | Potency [4]

O=C1NC(=Nc2ccccc2F)S/C1=C\c1ccc(C(=O)O)cc1
inactive: Potency [1] | Potency [2] | Potency [3] | Potency [4]

Cc1cc(O)cc(Oc2cc(C)c(C(=O)O)c(O)c2)c1
inactive: Potency [1] | Potency [2] | Potency [4]
active: Potency [3] 3.36 µM

CC(=O)OC(CSC1CCC(=O)OC(C)CCC(=O)C1)C(=O)O (configuration not stated)
inactive: Potency [1] | Potency [2] | Potency [3] | Potency [4]

CC1=CC[C@]2(C(=O)O[C@@H]3O[C@H](CO[C@@H]4O[C@H](CO)[C@@H](O[C@@H]5O[C@@H](C)[C@H](O)[C@@H](O)[C@H]5O)[C@H](O)[C@H]4O)[C@@H](O)[C@H](O)[C@H]3O)CC[C@]3(C)C(CCC4[C@@]5(C)C[C@@H](O)[C@H](O)[C@@](C)(CO)C5CC[C@]43C)C2C1C (some centres not stated)
inactive: Potency [1] | Potency [2] | activity change, negative = thiol reactive [3] 137% [at 11.5 µM] | activity, negative = inhibition [4] 3.97% [at 11.6 µM]

O=C(O)c1ccc(CCCc2ccc(OCCc3ccc(F)cc3)cc2)o1
active: Potency [2] 16.1 µM
inactive: Potency [1] | Potency [3] | Potency [4]

COC(=O)C[C@@H]1C(C(=O)O)=CO[C@@H](O[C@@H]2O[C@H](CO)[C@@H](O)[C@H](O)[C@H]2O)/C1=C\COC(=O)/C=C\c1ccccc1
inactive: Potency [1] | Potency [2] | Potency [3] | Potency [4]

C[C@@H]1O[C@@H](O[C@@H]2[C@@H](O)[C@H](O[C@@H]3[C@@H](O)[C@@H](O)[C@H](O[C@H]4[C@H](OC(=O)[C@]56CCC(C)(C)C[C@H]5C5=CCC7[C@@]8(C)C[C@H](O)[C@H](O[C@@H]9O[C@H](C(=O)O)[C@@H](O)[C@H](O)[C@H]9O)[C@@](C)(CO)C8[C@H](O)C[C@@]7(C)[C@]5(C)CC6)OC[C@H](O)[C@@H]4O)O[C@H]3C)OC[C@H]2O)[C@H](O)[C@H](O)[C@H]1O (some centres not stated)
inactive: outcome [1] inactive [at 9.52 µM] | activity change, negative = inhibition [2] -2.98% [at 9.73 µM] | activity change, negative = thiol reactive [3] 319% [at 11.5 µM] | activity, negative = inhibition [4] 0.798% [at 11.6 µM]

CC(=O)OC1C(O)CC(O[C@@H]2O[C@H](CO)[C@@H](O)[C@H](O)[C@H]2O)C2CCC3C(=O)OC(c4ccoc4)CC3(C)C21 (some centres not stated)
inactive: Potency [1] | Potency [2] | Potency [3] | Potency [4]

CCC1CC2C(C)=CC3CCCCC3C2(C)C2(OC(=O)C(C)(O)OC2=O)O1 (configuration not stated)
inactive: Potency [1] | Potency [2] | Potency [3] | Potency [4]

O=C1C[C@@H](c2ccc(O)cc2)Oc2cc(O)ccc21
inactive: Potency [1] | Potency [2] | Potency [3] | Potency [4]

C=C1C[C@]23C[C@H]1CC[C@H]2[C@]1(C)CCC[C@@]2(CO)C(=O)O[C@H]([C@H]21)[C@@H]3O
inactive: Potency [1] | Potency [2] | Potency [3] | Potency [4]

CNC(=O)[C@H]1O[C@@H](n2cnc3c(NCc4ccc(N)c(I)c4)ncnc32)[C@H](O)[C@@H]1O
inactive: activity, negative = inhibition [1] 3.67% [at 9.52 µM] | activity change, negative = inhibition [2] -1.09% [at 9.73 µM] | activity change, negative = thiol reactive [3] 20.2% [at 11.5 µM] | activity, negative = inhibition [4] -0.867% [at 11.6 µM]

C=C[C@H]1[C@H](O[C@@H]2O[C@H](CO)[C@@H](O)[C@H](O)[C@H]2O)OC=C(C(=O)OC)[C@H]1C[C@@H]1N[C@H](C(=O)O)Cc2c1[nH]c1ccccc21
inactive: Potency [1] | Potency [2] | Potency [4]

COc1ccc([C@H]2Cc3cccc(O)c3C(=O)O2)cc1
inactive: Potency [1] | Potency [2] | Potency [3] | Potency [4]

CCn1cc(C2=NOC(C(=O)Nc3c(C)n(C)n(-c4ccccc4)c3=O)C2)c(C)n1 (configuration not stated)
inactive: Potency [1] | Potency [2] | Potency [4]

O=C(O)c1cc(O[C@@H]2O[C@H](CO[C@@H]3OC[C@@H](O)[C@H](O)[C@H]3O)[C@@H](O)[C@H](O)[C@H]2O)c2ccccc2c1O
inactive: Potency [1] | Potency [2] | Potency [4]
active: Potency [3] 3.67 µM

Cc1cc(O)c(C(C)C)cc1O[C@@H]1O[C@H](CO)[C@@H](O)[C@H](O)[C@H]1O
inactive: Potency [1] | Potency [2] | Potency [4]

C[C@H]1[C@H](C)CC[C@]2(C(=O)O)CC[C@]3(C(=O)O)C(=CCC4[C@@]5(C)CC[C@H](O[C@@H]6O[C@H](C)[C@@H](O)[C@H](O)[C@H]6O)C(C)(C)C5CC[C@]43C)[C@H]12 (some centres not stated)
inactive: Potency [1] | Potency [2] | Potency [3] | Potency [4]

CCOc1nc2cccc(C(=O)OCc3oc(=O)oc3C)c2n1Cc1ccc(-c2ccccc2-c2noc(O)n2)cc1
inactive: Potency [1] | Potency [3]
inactive and 12.6 µM (active): Potency [2]

O=C(O[C@H]1[C@@H]2C=CO[C@@H](O[C@@H]3O[C@H](CO)[C@@H](O)[C@H](O)[C@H]3O)[C@@H]2[C@@]2(CO)O[C@@H]12)c1ccc(O)cc1
inactive: Potency [1] | Potency [2] | Potency [4]

CN[C@@H]1[C@@H](O)[C@@H](O[C@@H]2[C@@H](O)[C@H](O[C@H]3O[C@H](CN)[C@@H](O)[C@H](O)[C@H]3O)[C@@H](N)C[C@H]2NC(=O)[C@@H](O)CN)OC[C@]1(C)O
inactive: Potency [1] | Potency [2] | Potency [3] | Potency [4]

CCC[C@@H]1C[C@@H](C(=O)N[C@H](C(C)Cl)[C@H]2O[C@H](SC)[C@H](O)[C@@H](O)[C@H]2O)N(C)C1 (some centres not stated)
inactive: Potency [2] | Potency [5] | Potency [3] | Potency [4]

COC(=O)[C@H]1[C@H]2C[C@@H]3c4[nH]c5ccccc5c4CCN3C[C@H]2C[C@@H](OC(=O)c2cc(OC)c(OC)c(OC)c2)[C@@H]1OC
active: Potency [2] 17.8 µM

CC(C)C(=O)c1cn(CC(=O)COc2ccc(Oc3ccccc3)cc2)c2ccc(C(=O)O)cc12
inactive: Potency [1] | Potency [5] | Potency [3]
active: Potency [4] 6.01 µM

Cc1ncc([N+](=O)[O-])n1CC(O)CN1CCOCC1 (configuration not stated)
inactive: Potency [2] | Potency [5] | Potency [3] | Potency [4]

CC[C@@]1(O)C(=O)OCc2c1cc1n(c2=O)Cc2cc3c([N+](=O)[O-])cccc3nc2-1
active: Potency [2] 35.5 µM

Cc1cc(C)cc(NC(=O)Cc2ccc(OC(C)(C)C(=O)O)cc2)c1
inactive: Potency [2] | Potency [5] | Potency [3] | Potency [4]

COC(F)(F)C(Cl)Cl
inactive: Potency [2]

C#C[C@]1(O)CC[C@H]2[C@@H]3CCC4=C/C(=N/O)CC[C@@H]4[C@H]3CC[C@@]21CC
inactive: Potency [1] | Potency [5] | Potency [3] | Potency [4]

CC(C)(C)NCc1cc(Nc2ccnc3cc(Cl)ccc23)c2c(c1O)CCCC2
inactive: activity change, negative = inhibition [2] -7.38% [at 0.409 µM] | activity change, negative = inhibition [5] -4.19% [at 0.464 µM] | activity change, negative = thiol reactive [3] -13.7% [at 0.461 µM] | activity, negative = inhibition [4] 1.02% [at 0.464 µM]

c1nc(NC2CCCCCC2)c2cc(CNC[C@H]3CCCO3)sc2n1
inactive: Potency [2] | Potency [5] | Potency [3] | Potency [4]

C[C@@H]1C/C=C/C=C\C=C\C=C\[C@H](O[C@@H]2O[C@H](C)[C@@H](O)[C@H](N)[C@@H]2O)C[C@@H]2O[C@](O)(C[C@@H](O)C[C@H]3O[C@@H]3/C=C/C(=O)O1)C[C@H](O)[C@H]2C(=O)O
inactive: Potency [2] | Potency [5] | Potency [3] | Potency [4]

CC(=O)N[C@H]1CCN(c2ccc(C3=NOC(CN[S+](=O)([O-])C(C)C)C3)cc2F)C1 (some centres not stated)
inactive: Potency [1] | Potency [5] | Potency [4]

CC(NCc1ccc(OCc2cccc(F)c2)cc1)C(N)=O (configuration not stated)
inactive: Potency [2] | Potency [5] | Potency [3] | Potency [4]

C/C=C(/C)C(=O)O[C@H]1C=C(C)C[C@H](OC(=O)c2ccc(O)cc2)C2[C@](O)(C(C)C)CC[C@@]21C (some centres not stated)
inactive: Potency [2] | Potency [5] | Potency [3] | Potency [4]

NCc1c[nH]c(=S)n1C1CCc2c(F)cc(F)cc2C1 (configuration not stated)
inactive: Potency [5] | Potency [4]
active: Potency [1] 22.7 µM

COc1cc(N2CCC(N(C)C)CC2)ccc1Nc1ncc(Cl)c(Nc2ccccc2P(C)(C)=O)n1
inactive: Potency [1] | Potency [2] | Potency [4]
